High-throughput results as filed in PubChem BioAssay.
Shiga toxin inh – Shiga toxin inhibition. 290,000 tested, 9.2% active. inhibition, % at 38.7 µM. AID 2315. Vero cells, Shiga toxin protein synthesis inhibition reporter; in the data active = inhibition mostly above about 28%, no sharp cut-off; inactive = mostly below about 43%; note: 0% is about no effect
CHX counter – counter-screen for Shiga toxin inhibitors: cycloheximide protein synthesis inhibition. cell reporter, cycloheximide protein synthesis inhibition counterscreen. max response, %. 300,000 tested, 12% active; in the data active = max response mostly above about 13%, no sharp cut-off; inactive = mostly below about 14%; note: read at 38.3 µM for the half of the compounds with a filed dose; 0% is about no effect
SARS PLpro yeast – blocks SARS-CoV papain-like protease in a yeast assay. 330,000 tested, 0.19% active. AID 485353. Potency, µM (doses to about 32.9 µM), for inactives: at the highest dose activity, positive = growth rescue, usual class: activators. S. cerevisiae expressing SARS-CoV PLpro, growth rescue; note: potency is the fitted concentration of half-maximal effect; 0% is about no effect; nearly all actives have a fitted effect of over 55% in size
NS1 function inh – blocks influenza NS1 protein function. 270,000 tested, 0.4% active. Potency, µM (doses to about 46.1 µM), for the others: at the highest dose activity, positive = more growth; note: potency is the fitted concentration of half-maximal effect; actives are rising curves; nearly all actives have a fitted effect of over 50% in size
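A cell-based growth assay was used: compounds that relieve NS1-induced slow growth of budding yeast raise OD600. Assay medium was yeast nitrogen base with ammonium sulphate and -URA supplement, pH 6.0, with 2% galactose.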
The depositor's hits bear a star; ? = inconclusive; . = not tested or not shown. Sampled rows, rich in hits. Any-hit rate of the full collection: about 12%. Unless noted, calls come from the whole dose curve.

SMILES | Shiga toxin inh | CHX counter | SARS PLpro yeast | NS1 function inh
O=C(/C=C/c1ccccc1[N+](=O)[O-])NCCc1ccc(F)cc1 | 69 | 24* | 0% | .
CC(=O)c1cccc(NC(=O)c2cccc(NC(=O)c3ccco3)c2)c1 | . | 4 | -3% | 11%
Cc1ccc(S(=O)(=O)N/N=c2\sc3ccccc3n2C)cc1 | -11 | -7 | -24% | 2%
COc1ccc(NC(=O)CCC(=O)N2CCCC2)c([N+](=O)[O-])c1 | -6 | -2 | -3% | -1%
CCSc1nnc(Nc2ccccc2)s1 | 90* | 34* | 1% | -17%
Cn1nnnc1SCC(=O)c1ccc2c(c1)OCCO2 | 97* | 38* | 0% | 3%
COc1ccc(/C(C)=N/Nc2ccc(C(=O)O)cc2)c(OC)c1 | 53* | 61* | 12% | 4%
O=C(CN(C(=O)CCC(=O)Nc1ccccn1)C1CCCC1)NCc1ccc(F)cc1 | -4 | -3 | -1% | -5%
CCc1ccc(C(=O)COC(=O)[C@@H](NC(N)=O)[C@@H](C)CC)cc1 | 77* | 22* | -2% | 7%
CCOc1ccc2nc(NC(=O)CN3CCN(C)CC3)sc2c1 | 50 | 27* | -7% | 2%
CCC1(c2ccc(F)cc2)NC(=O)N(CC(=O)Nc2cc(C)on2)C1=O (stereo not drawn) | . | . | -7% | .
O=C(CSc1nc2[nH]ncc2c(=O)[nH]1)Nc1ccccc1 | 11 | -2 | 2% | .
CCCCc1nnc(NC(=O)COC)s1 | 28 | -1 | -1% | 1%
CN1C(=O)C(O)(c2nnc(-c3ccccc3)o2)c2ccccc21 (stereo not drawn) | 46 | 19* | -5% | -2%
COc1ccc(S(=O)(=O)Nc2cccc3c2O[C@@H](CN(C)CC2CC2)[C@@H](C)CN([C@@H](C)CO)C3=O)cc1 | . | . | -5% | .
COc1cccc2cc(-c3ccccc3)c(=O)oc12 | 104* | 48* | -7% | -26%
C/C=C/c1ccc(OCCSc2nc(C)cc(=O)[nH]2)c(OC)c1 | 77* | 24* | -4% | -10%
O=C(Nc1ccc(N2CCCC2)cc1)c1ccccc1[N+](=O)[O-] | 80 | 19* | 0% | 8%
O=C(/C=C/c1ccccc1Cl)NCCc1ccc(F)cc1 | 93* | 24* | -12% | -17%
Cc1cc(C(=O)NNc2ccccc2F)no1 | 4 | -2 | -2% | -31%
c1ccc(-c2noc(CCC3CCCC3)n2)cc1 | 4 | 20* | 0% | -2%
CCOC(=O)c1c(C)[nH]c(C)c1C(=O)CN1C(=O)NC2(CCCCCC2)C1=O | . | . | -10% | .
CCOC(=O)C1CCN(C(=O)/C=C/c2ccc3c(c2)OCO3)CC1 | 77 | 29* | -2% | -22%
COc1cc(C(=O)NCCNC(=O)C2CCCNC2=O)cc(OC)c1OC (stereo not drawn) | 11 | 6 | 0% | -7%
NC(=O)c1ccc(NC(=O)CCC(=O)c2cccs2)cc1 | 11 | 12 | 9% | 14%
SMILES | Shiga toxin inh | CHX counter | SARS PLpro yeast | NS1 function inh
COc1ccc(-c2nc(CN(CC3CCC(=O)N3)C(C)C)c(C)o2)c(C)c1C (stereo not drawn) | 87* | 25* | -1% | -1%
COc1ccc(C(=O)N/C(=C\c2ccc(SC)cc2)C(=O)NCCCn2ccnc2)cc1OC | . | . | -2% | .
O=C(Nc1nc2c(s1)CCc1ccccc1-2)c1cccs1 | 94* | 41* | -5% | -3%
COc1ccc(C(=O)NC(=S)NCC2CCCO2)cc1 (stereo not drawn) | 54* | 42* | ? | 17%
Cc1cc(C(=O)NC2CCC(C)CC2)c(C)o1 (stereo not drawn) | 80* | 52* | -3% | -22%
CCCC(=O)OCC(=O)Nc1ccc2c(c1)OCO2 | 29 | 15* | 3% | -2%
COc1cc(/C=N/OCC(=O)Nc2cc(C)on2)ccc1OCc1ccccc1 | 104* | 18* | 12% | -4%
O=C(NCCC1=CCCCC1)c1cnccn1 | 42 | 20* | -3% | -12%
O=C(Nc1nc2ccccc2[nH]1)C1CCN(S(=O)(=O)c2cccs2)CC1 | 13 | 14* | 8% | 10%
COc1ccc(C(=O)Nc2ccc(NC(=O)c3cccc(OC)c3)cn2)cc1 | 28 | 8 | -1% | -5%
Cc1nn(C)cc1/C=N/NC(=O)C1(O)c2ccccc2-c2ccccc21 | -6 | -2 | -1% | 10%
COC(=O)N/N=C/c1ccc(-c2cccc(Cl)c2)o1 | 55* | 33* | -65% | -44%
CC(C)(CC(=O)O)CC(=O)N1CCCN(c2nc3ccc(Cl)cc3s2)CC1 | 67* | 16* | 4% | 4%
O=C(NC1=NCCS1)c1ccc(-c2ccc(Cl)cc2)o1 | 77* | 56* | -30% | -145%
COc1ccccc1-c1nnc(Nc2nc3c(OC)cccc3s2)o1 | 45* | 12 | -27% | 3%
N#C/C(=C\c1cccnc1)c1nc2ccccc2[nH]1 | 57* | 36* | 0% | -4%
CCOC(=O)c1ccc(NC(=O)CSc2ccc(-c3ccccn3)nn2)cc1 | 4 | 22 | 0% | -25%
COc1cc(C(=O)OCCN2CCOCC2)cc(OC)c1OC | -9 | 1 | 0% | -3%
CCCOC1CCCN(C(=O)c2ccc3oc(C(C)C)nc3c2)C1 (stereo not drawn) | 94* | 38* | -4% | 3%
